Results on seven sequences are retold here after the supplement of paper PMC6555819.

Experiment in all cases: PBM binding z-score (relative to random genomic background probes); higher = stronger binding; sequences stand for … in GC…GCGATTGACAGCGTAGAATGAAGG
Test [1] relates to FXR:RXRa (NR concentration 270 nM, RXRa partner concentration 90 nM). A digest of the protocol: (§1)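 Binding buffer was PBS pH 7.4 with 2% milk, 0.02% Triton X-100, 1 mM DTT, 0.2 mg/mL BSA and 0.4 mg/ml salmon testes DNA. In it, ligand-free nuclear receptor dimers were incubated 1 h on custom Agilent 4×180K protein-binding microarrays carrying double-stranded probes. Antibodies against each partner (one per run) detected binding, and z-scores were calculated against random background probes after regression normalization of scanned fluorescence.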

Test [2] concerns LXRa:RXRa (NR concentration 270 nM, RXRa partner concentration 90 nM). A digest of the protocol:
as §1

Test [3] has as its system LXRa homodimer (NR concentration 270 nM). A digest of the protocol:
as §1

Test [4] concerns LXRb:RXRa (NR concentration 270 nM, RXRa partner concentration 90 nM). A digest of the protocol: as §1
For test [5], the system named is LXRb homodimer (NR concentration 270 nM). A digest of the protocol:
as §1

Test [6] relates to PPARa:RXRa (NR concentration 270 nM, RXRa partner concentration 90 nM). A digest of the protocol: as §1
The subject of test [7] is PPARg:RXRa (NR concentration 180 nM, RXRa partner concentration 90 nM). An outline of the steps: as §1
Test [8] relates to PPARg:RXRa 270nM:90nM, anti-RXR (NR concentration 270 nM, RXRa partner concentration 90 nM). A digest of the protocol:
as §1

Test [9] relates to PPARg:RXRa 30nM:10nM, anti-RXR (NR concentration 30 nM, RXRa partner concentration 10 nM). A digest of the protocol:
as §1

The test system of test [10] is PPARg:RXRa 90nM:30nM, anti-RXR (NR concentration 90 nM, RXRa partner concentration 30 nM). An outline of the steps:
as §1

In test [11] the test system is PPARg:RXRa DBDmut IVT, anti-RXR (DBD mutation: RXRa K156A/R161A, NR concentration 270 nM, RXRa partner concentration 90 nM). An outline of the steps:
as §1

In test [12] the test system is PPARg:RXRa IVT, anti-PPARg (NR concentration 270 nM, RXRa partner concentration 90 nM). An outline of the steps: as §1
For test [13], the system named is PPARg DBDmut:RXRa IVT, anti-PPARg (DBD mutation: PPARg1 K132A/R137A, NR concentration 270 nM, RXRa partner concentration 90 nM). An outline of the steps:
as §1

The test system of test [14] is PPARg DBDmut IVT, anti-PPARg (DBD mutation: PPARg1 K132A/R137A, NR concentration 270 nM). An outline of the steps: as §1
The test system of test [15] is PPARg homodimer (NR concentration 180 nM). A digest of the protocol: as §1
The subject of test [16] is PXR:RXRa (NR concentration 270 nM, RXRa partner concentration 90 nM). A digest of the protocol: as §1
Test [17] has as its system PXR homodimer (NR concentration 270 nM). An outline of the steps:
as §1

Test [18] relates to RARa:RXR (NR concentration 270 nM, RXRa partner concentration 90 nM). An outline of the steps:
as §1

The test system of test [19] is RARa homodimer (NR concentration 270 nM). An outline of the steps:
as §1

The test system of test [20] is RARb:RXRa (NR concentration 270 nM, RXRa partner concentration 90 nM). An outline of the steps: as §1

Regarding GCATATAGGTACTACAAGGTGAAAGTCCGATTGT, the PBM binding z-score was 0.689 in test [1]; -0.132 in [2]; -0.343 in [3]; 0.0572 in [4]; -0.233 in [5]; 0.972 in test [6]. For the same sequence, the PBM binding z-score was 0.697 in test [7]; 0.784 in test [8]; 0.264 in test [9]; 0.566 in test [10]; 1.67 in test [11]; 1.24 in [12]. The PBM binding z-score in [13] is 0.887; in [14], 0.583; in test [15], 0.651; in test [16] it was 0.2; in test [17] it was -0.351; in test [18] it was 1.36. The figures for the PBM binding z-score in [19] and in [20] were -0.147 and 0.285, respectively.

Regarding CGTCACAGTTCAAGGTAACGTAACAGAAAGCAGC, the PBM binding z-score in test [1] came to 2.2; in [2] it was 1.91; in test [3], 0.443; in test [4], 1.52; in test [5], 0.237; in test [6] it was 2.46. Further, the PBM binding z-score stood at 1.29 in test [7]; 1.19 in test [8]; 0.243 in test [9]; 0.61 in [10]; 0.275 in test [11]; 1.23 in test [12]. Besides, the PBM binding z-score was 0.33 in [13]; 0.734 in [14]; 0.946 in test [15]; 1.93 in [16]; 0.75 in test [17]; 1.78 in test [18]. Moreover, the figures for the PBM binding z-score in [19] and in test [20] were 0.462 and 2.73, respectively.

Regarding GCTTACGGGTCAAAGGTTATCGCATGAATAGAAT, the PBM binding z-score in test [1] turned out to be 7.98; in test [2] it was 5.85; in test [3], 0.561; in test [4], 5.81; in test [5] it was 0.413; in test [6], 6.94. Moreover, the PBM binding z-score in [7] amounted to 11.7; in [8] it was 9.26; in test [9], 8.55; in [10], 10.3; in [11] it was 5.17; in [12], 6.06. Moreover, the PBM binding z-score in [13] worked out at 0.968; in test [14], 0.942; in test [15], 2.75; in [16] it was 6.19; in test [17] it was 0.364; in test [18], 8.16. The PBM binding z-score in test [19] stood at 0.571; in test [20], 4.76.

For the sequence ATCTCTAGGTAACCAAGTACAGTGAATGCCGAAC, the PBM binding z-score amounted to 0.125 in test [1]; 0.246 in [2]; 0.247 in [3]; 0.353 in test [4]; 0.673 in test [5]; 0.645 in [6]. The PBM binding z-score in [7] came to 0.752; in test [8], 0.425; in test [9], 0.0273; in test [10], 0.341; in [11] it was 3.29; in test [12] it was 3.07. Also, the PBM binding z-score in test [13] was 1.88; in test [14], 1.42; in test [15] it was 0.713; in test [16], 0.0867; in test [17], 0.597; in [18], -0.0145. Also, the results for the PBM binding z-score in test [19] and in test [20] were 1.1 and 0.347, respectively.

With ACTAGTTGGTCAGATGAGGTCACACACAATTCGG, the PBM binding z-score in [1] was found to be 3.83; in [2] it was 3.41; in [3], 2.89; in [4] it was 3.36; in test [5], 0.869; in test [6], 3.74. Further, the PBM binding z-score stood at 2.28 in test [7]; 2.43 in [8]; 0.846 in [9]; 1.63 in test [10]; 1.63 in test [11]; 2.78 in test [12]. Further, the PBM binding z-score in test [13] is 1.26; in [14] it was 1.93; in test [15], 3.45; in test [16], 5.55; in test [17], 2.21; in test [18], 4.72. In addition, the PBM binding z-score is 2.3 in [19] and 3.3 in [20].

Turning to ATCGAAAGGTCGACGTGAGTATAGAGAAAGGGAA, the PBM binding z-score is 3.97 in test [1]; 3.07 in test [2]; -0.0365 in test [3]; 2.39 in test [4]; 0.422 in [5]; 4.06 in [6]. In addition, the PBM binding z-score is 2.45 in test [7]; 2.9 in test [8]; 1.04 in test [9]; 2.13 in test [10]; -0.328 in test [11]; 1.19 in test [12]. Moreover, the PBM binding z-score in test [13] was found to be 1.19; in [14] it was 0.607; in test [15] it was 0.972; in [16], 2.21; in test [17], 0.153; in [18] it was 2.94. For the same sequence, the PBM binding z-score in test [19] is -0.0772; in [20], 3.82.

In the case of CGAACGAGGGCTTGAGTTGATAGCAAATGCCGAT, the PBM binding z-score in test [1] was -0.357; in test [2], -0.589; in test [3], -0.512; in [4] it was -0.688; in test [5] it was -0.924; in [6], -0.425. In addition, the PBM binding z-score in [7] was 0.25; in [8] it was -0.478; in test [9], -0.548; in test [10], -0.639; in test [11] it was 0.359; in test [12] it was -0.447. Besides, the PBM binding z-score in [13] is -0.831; in test [14], -1.02; in [15], -0.915; in test [16], -0.245; in test [17] it was -0.409; in test [18] it was -0.285. Further, the PBM binding z-score in test [19] is -0.522; in [20], -0.252.
